High-throughput results as filed in PubChem BioAssay.
An excerpt weighted towards active compounds, which were near 4.8% of everything screened.
NF-kB expr up – raises NF-kB expression in human neuronal cells. AID 1239. fold change at 12.5 µM. NF-kB reporter expression; active compounds read high. 190,000 tested, 1.6% active; in the data active = fold change above about 3.3
APP transl inh – APP translation inhibition; 190,000 tested, 0.82% active; inhibition, % at 2 µM; SH-SY5Y APP 5'UTR-luciferase reporter, luminescence; AID 1285;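 active = inhibition above a set limit, derived from the sample mean plus 3 SD, cut at about 45% in these data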
Wee1 stabilizer – inhibitors of human Wee1 degradation | reporter increase, % at 5 µM | P30291 | 220,000 tested, 1.2% active | HeLa Luc-Wee1K328M stability, luciferase luminescence; 100% = proteasome inhibitor MG132 effect;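 active = activation above the mean of all tested compounds plus 3 SD, set per screening run, cut at about 8.8% in these data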;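 note: cells exposed to compound for 20 h before luminescence read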
Target sequence (P30291 whole entry K328M): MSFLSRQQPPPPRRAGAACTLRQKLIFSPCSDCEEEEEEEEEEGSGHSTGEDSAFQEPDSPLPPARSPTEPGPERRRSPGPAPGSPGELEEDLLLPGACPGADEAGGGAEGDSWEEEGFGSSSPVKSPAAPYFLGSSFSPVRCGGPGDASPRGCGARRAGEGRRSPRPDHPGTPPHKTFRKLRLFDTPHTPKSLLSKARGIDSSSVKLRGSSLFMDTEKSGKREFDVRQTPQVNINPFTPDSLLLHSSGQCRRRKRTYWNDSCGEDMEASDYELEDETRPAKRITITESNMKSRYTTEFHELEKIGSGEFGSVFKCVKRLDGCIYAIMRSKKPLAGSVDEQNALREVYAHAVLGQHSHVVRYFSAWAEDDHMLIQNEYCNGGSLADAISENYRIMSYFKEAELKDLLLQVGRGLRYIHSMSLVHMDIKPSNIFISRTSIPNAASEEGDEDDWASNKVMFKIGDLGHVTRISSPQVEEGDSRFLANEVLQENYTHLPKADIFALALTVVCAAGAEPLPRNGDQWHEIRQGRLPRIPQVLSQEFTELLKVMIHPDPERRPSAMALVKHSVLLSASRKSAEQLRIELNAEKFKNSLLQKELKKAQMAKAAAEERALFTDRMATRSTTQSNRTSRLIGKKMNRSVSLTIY
APP 5'UTR act – activates APP 5'UTR luciferase reporter; SH-SY5Y APP 5'UTR luciferase reporter, luminescence; zero percent = DMSO vehicle wells; activation, % at 2 µM; 190,000 tested, 1% active;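 active = activation above a set limit, based on mean plus 3 SD of controls, cut at about 140% in these data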
Hsp70 activator – Hsp70 transcriptional activation, primary screen; HeLa Hsp70 promoter luciferase reporter, luminescence; scaled: vehicle 0, proteasome-inhibitor control 100%; activation, % at 10 µM; 200,000 tested, 0.04% active;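 active = activation above the mean across all tested compounds plus 3 SD, cutoff set per campaign, cut at about 5.5% in these data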
STAT1 act – activators of IFN-gamma induced STAT1 signaling. AID 932. activation (% of control), % at 5.5 µM. NIH 3T3 STAT1-luciferase reporter, luminescence; 100% = IFN-gamma alone, no compound. 200,000 tested, 2.6% active;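 active = activation above the screen-wide mean activation plus 3 SD, cut at about 130% in these data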
Of the large screens only hits and unclear results are named; the others gave an inactive call.

Cc1nn2c(N)c(C#N)cnc2c1-c1ccc(Cl)cc1	none
O=C(Nc1ccc2nsnc2c1)NC1CCCCC1	NF-kB expr up 3.8, STAT1 act 131
C=CCn1c(O)c(N=NC(=S)Nc2ccccc2C)c2cc(S(=O)(=O)N3CCOCC3)ccc21	none
O=C(NNc1cccc(Cl)c1)c1cccnc1Cl	Wee1 stabilizer 9.4
O=S(=O)(c1ccc(Cl)s1)N1CCc2ccccc2C1	none
Cc1cc(C(=O)CSc2ncccn2)c(C)n1Cc1ccco1	NF-kB expr up 4.32, APP 5'UTR act 141.2
Cc1cc(NC(=O)c2cc3cccc([N+](=O)[O-])c3[nH]2)ccc1F	Wee1 stabilizer 17 (no result: NF-kB expr up, APP transl inh, APP 5'UTR act, Hsp70 activator, STAT1 act)
Cn1c(C(=O)N2CCCC(C(=O)O)C2)cc2sccc21 (configuration not stated)	none
O=C(COc1ccc(Cl)cc1)Nc1cccc(-c2ccc3nncn3n2)c1	none
CCn1c(=O)cc(OCC(=O)Nc2cc(C)ccn2)c2ccccc21	none
CCCCCCN1C=CC(=C2C(=O)c3ccccc3C2=O)C=C1	none
Oc1c(C(Nc2nccs2)c2ccc(C(F)(F)F)cc2)ccc2cccnc12 (configuration not stated)	APP transl inh 66
Clc1ccc(SCc2cc(-c3ccccc3)on2)cc1	none
CN1CCN(CC(=O)NN(Cc2ccccc2)c2ccccc2)CC1	none (no result: NF-kB expr up, APP transl inh, APP 5'UTR act, Hsp70 activator, STAT1 act)
CCCCCOC(=O)Nc1nnc(CCC)s1	none
C=CCN=C(NC#N)SCC(=O)c1cccc(OC)c1	STAT1 act 137.4
Fc1cccc(/C=N/NC(=S)Nc2ccccc2Cl)c1	STAT1 act 131.1
Cc1ccc(C)c(C(=O)Cn2ncc(Cl)c(Cl)c2=O)c1	none
O=C(Cc1ccccc1)Nc1ccc(NC(=O)c2ccco2)nc1	STAT1 act 136.0
O=[N+]([O-])c1ccccc1N/N=C/c1cc2ccccc2nc1Cl	none
Cc1cccc(OCCN2C(=O)C(=O)c3cc(C)ccc32)c1	NF-kB expr up 3.79, APP transl inh 92.8
O=C(Cc1ccccc1)Nc1nc2ccccc2s1	NF-kB expr up 7.1
COc1ccc(S(=O)(=O)Nc2ccc(S(=O)(=O)N3CCOCC3)cc2)cc1	none
CCOC(=O)c1sc(NC(=O)Nc2ccccc2F)nc1C	APP 5'UTR act 162
NS(=O)(=O)c1ccc(NC(=O)CCC2CCCCC2)cc1	none
NNC(=O)CN1C(c2cccc(Cl)c2)=Nc2ccc(Br)cc2C1c1ccccc1 (configuration not stated)	none
O=C(/C=C/c1ccco1)Nc1ccc(-c2nc3ccccc3[nH]2)cc1	APP transl inh 86.0
O=C(N/N=C/c1cn(-c2ccccc2)nc1-c1cccs1)c1ccncc1	none
S=C1NC(c2cccs2)=CC(c2ccc(Br)cc2)N1 (configuration not stated)	NF-kB expr up 3.99
O=C(NCc1nc(-c2ccc(C(F)(F)F)cc2)no1)c1cccs1	Wee1 stabilizer 9.6 (no result: NF-kB expr up, APP transl inh, APP 5'UTR act, Hsp70 activator, STAT1 act)
COC(=O)c1ccccc1NC(=O)CS(=O)(=O)Cc1nc(-c2ccc(C)cc2)oc1C	none
O=C(COc1cccnc1[N+](=O)[O-])Nc1ccccc1Sc1ccccc1	none
COc1ccc(/C=N/NC(=S)Nc2ccccc2[N+](=O)[O-])cc1O	APP 5'UTR act 206.0
O=C(NCCc1cccs1)c1ccc(Cl)cc1	none (no result: NF-kB expr up, APP transl inh, APP 5'UTR act, Hsp70 activator, STAT1 act)
COc1ccc(N(CCCN2C(=O)c3cccc4cccc(c34)C2=O)C(=O)c2ccncc2)cc1	STAT1 act 130
O=C(Nc1ccc2nc(-c3ccco3)[nH]c2c1)c1ccco1	none
O=C(N/N=C/C1CCCCC1)c1ccccn1	APP 5'UTR act 139.3, STAT1 act 137.1
COc1ccccc1-c1noc(-c2ccncc2)n1	none
O=C1CS/C(=N/N=C/c2ccccc2)N1Cc1ccco1	none (no result: NF-kB expr up, APP transl inh, APP 5'UTR act, Hsp70 activator, STAT1 act)
Cc1cc(C(=O)COC(=O)c2ccc(O)cc2)c(C)n1Cc1ccco1	NF-kB expr up 4.44, APP 5'UTR act 164.3, STAT1 act 149.1
Cc1noc(C)c1C(=O)N(C)Cc1ccccc1	none (no result: NF-kB expr up, APP transl inh, APP 5'UTR act, Hsp70 activator, STAT1 act)
CCOc1cccc(C(=O)Nc2ccc(N(CC)CC)cc2)c1	none
CC1CN(C(=O)N2CCOCC2)CCN1C(=O)N1CCOCC1 (configuration not stated)	none
CCOC(=O)c1oc2cc(OC(C)=O)ccc2c(=O)c1-c1ccc(OC)c(OC)c1	Wee1 stabilizer 9.3 (no result: NF-kB expr up, APP transl inh, APP 5'UTR act, Hsp70 activator, STAT1 act)
CC(=O)c1ccc(Nc2ccc(-c3ccccc3F)nn2)cc1	NF-kB expr up 6.88, APP 5'UTR act 145.7, STAT1 act 141.6
Cn1cnnc1SCC(=O)Nc1ccc2nc(SCc3ccccc3F)sc2c1	STAT1 act 145.8
CCCCOC(=O)Nc1ccc(C(C)C)cc1	STAT1 act 130
CCOC(=O)c1sc2nc3n(c(=O)c2c1C)CCC3	none
COc1cc2c(=O)n(CCCC(=O)NCC3CCCO3)c(=O)n(CC(=O)c3ccc(F)cc3)c2cc1OC (configuration not stated)	none
O=C1CSC(=Nc2ccc(O)cc2)N1c1ccc(O)cc1	none
Nc1cccc(-c2nc3ccccc3s2)c1	NF-kB expr up 5.9, STAT1 act 147.4
COc1ccc2nc(NC(=O)Cc3cccs3)sc2c1	STAT1 act 135.6
FC(F)(F)c1nc(NCC2CCCO2)c2nnn(Cc3ccccc3Cl)c2n1 (configuration not stated)	none
COc1ccc(OC)c(Nc2nc(=O)c3cccnc3s2)c1	none
CC(=O)c1cccc(-n2c(CCC(=O)O)ccc2-c2cccs2)c1	none
Cc1ccccc1OCc1nc2ccccc2c(=O)n1/N=C/c1c[nH]c2ccccc12	none
COC(=O)/C=C/S(=O)(=O)c1ccc(NC(C)=O)cc1	APP transl inh 83.3
O=C1OC(Nc2ccc(Br)cc2F)c2ccccc21 (configuration not stated)	none
NC(=O)CCS(=O)(=O)c1ccc(Cl)cc1	Wee1 stabilizer 10
Cc1ccccc1-c1nnc(-c2ccccc2C)o1	NF-kB expr up 3.71, STAT1 act 130.4
Cc1c(N(C(=O)Cc2cccs2)C2(C(=O)NC3CCCC3)CCCCC2)c(=O)n(-c2ccccc2)n1C	NF-kB expr up 4.13
Cn1c(SCc2ccccn2)nnc1-c1cnccn1	none
CCC(=O)Nc1ccc2c(c1)C(=O)N(C)C2=O	none
Cc1cccc(CCNC(=O)CC2C(=O)NCCN2Cc2ccc(F)c(F)c2)n1 (configuration not stated)	none
O=C(N/N=C/c1cccc(F)c1)c1csc2c1CCCC2	NF-kB expr up 5.47, STAT1 act 142.5
Cn1cc(Cl)c(C(=O)Nc2cccc(Cl)c2Cl)n1	none
COc1ccc(C(=O)/C=C/Nc2ccc(NC(C)=O)cc2)cc1OC	none
Cc1ccsc1/C=C/c1ccc2cccc(O)c2n1	NF-kB expr up 4.99, APP 5'UTR act 147.8
COc1cccc(C(=O)/C=C/Nc2ccc(NC(C)=O)cc2)c1	STAT1 act 135.6
